The source of these data is PubChem BioAssay AID2132 (NMMLSC, 2009).

Activity calls are given as the source filed them.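 The calls were made as follows: active = inhibition above 20%; inactive = the rest.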 Peptide text beside a SMILES is read from it. * marks the point of attachment. Cbz = O=C(OCc1ccccc1)*

This experiment in a line: yeast 26S proteasome protease site inhibitors – biochemical, fluorogenic peptides, secondary, counter-screen for 26S proteasome disassembly project (AID 2132). The following applies: fluorogenic peptide cleavage rate, with Suc-LLVY-amc, at 100 µM, stronger effect = higher value. A general note: A counterscreen serves to expose hits that act by an unwanted route or on another target.

In the case of `CC(C)C[C@@H](C=O)NC(=O)[C@H](CC(C)C)NC(=O)[C@H](CC(C)C)NC(=O)OCc1ccccc1` (Cbz-Leu-Leu-Leu-aldehyde), the inhibition is 97% (active).

With `CC(=O)N1C(=O)C(=C2C=C(C)OC(C)=C2)c2ccccc21`, the inhibition is 45% (active).

What is called inhibition is how much of the control response was suppressed.
